From PubChem BioAssay (EPA / NIEHS) come the findings set out here.

Each structure is given as a SMILES string. Activity calls are given as the source filed them. How the source made its calls: active means hit-call score of the fitted dose curve at least 0.9, where 1 is the maximum; inactive means score below 0.9.

Holding throughout (settings): mRNA level, 48 h; actives raise or lower the signal
Read-out in test [1]: Fatty acid synthase (Homo sapiens) (UniProt P49327)
Briefly: LTEA_HepaRG_FASN: Life Technologies and Expression Analysis (LTEA) Assay for Fatty Acid Synthase (FASN) using HepaRG (AID 2283448). In outline: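 In human HepaRG cultures, 48 h chemical exposure (up to 100 uM, 0.5% DMSO) preceded TaqMan qRT-PCR of FASN.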

Read-out in test [2]: Cyclin D2 (CCND2), CCND2 (gene 894)
Kind of test: LTEA_HepaRG_CCND2: Life Technologies and Expression Analysis (LTEA) Assay for Cyclin D2 (CCND2) using HepaRG (AID 2283449). In a few lines: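 CCND2 transcript levels, quantified by qRT-PCR and normalised to three housekeeping genes, were fitted bidirectionally against 0.5% DMSO. HepaRG cultures were dosed 48 h in duplicate with an 8-point half-log series up to 100 uM.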

Read-out in test [3]: Cyclin Dependent Kinase Inhibitor 1A (CDKN1A), CDKN1A (gene 1026)
Kind of test: LTEA_HepaRG_CDKN1A: Life Technologies and Expression Analysis (LTEA) Assay for Cyclin Dependent Kinase Inhibitor 1A (CDKN1A) using HepaRG (AID 2283450). In outline: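 Cryopreserved HepaRG cells were plated and cultured 48 h, then switched to serum-free induction medium. Chemicals (eight half-log concentrations, top 100 uM, 0.5% DMSO) were applied for 48 h. Lysates underwent qRT-PCR for CDKN1A with housekeeping normalization.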

Read-out in test [4]: Cyclin D1 (CCND1), CCND1 (gene 595)
Kind of test: LTEA_HepaRG_CCND1: Life Technologies and Expression Analysis (LTEA) Assay for Cyclin D1 (CCND1) using HepaRG (AID 2283451).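 On AC50: TaqMan qRT-PCR transcript level normalised to ACTB GAPDH and POLR2A housekeeping genes.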 In outline:
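Human liver HepaRG line; 48 h dosing, 8 conc. ≤100 uM, 0.5% DMSO; TaqMan qRT-PCR mRNA, 3 housekeeping genes; bidirectional curve fit vs DMSO.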

Read-out in test [5]: catalase (CAT), CAT (gene 847)
Kind of test: LTEA_HepaRG_CAT: Life Technologies and Expression Analysis (LTEA) Assay for catalase (CAT) using HepaRG (AID 2283452).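 On AC50: TaqMan qRT-PCR signal normalized to ACTB GAPDH and POLR2A housekeeping genes.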 In outline: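 Expression of CAT was quantified by TaqMan qRT-PCR with ACTB/GAPDH/POLR2A normalization after 48 h chemical exposure of HepaRG. Eight-point half-log series, top 100 uM, in 0.5% DMSO; gain or loss fitted against vehicle.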

Read-out in test [6]: flavin-containing dimethylaniline monooxygenases 3 (FMO3), FMO3 (gene 2328)
Briefly: LTEA_HepaRG_FMO3: Life Technologies and Expression Analysis (LTEA) Assay for flavin-containing dimethylaniline monooxygenases 3 (FMO3) using HepaRG (AID 2283453). In outline:
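Eight-point concentration-response in serum-free HepaRG cultures (top 100 uM, 0.5% DMSO, 48 h). Read-out: FMO3 mRNA level normalized to three endogenous control genes, fitted bidirectionally versus vehicle.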

Read-out in test [7]: Cytochrome P450 (CYP1A1), CYP1A1 (gene 1543)
Briefly: LTEA_HepaRG_CYP1A1: Life Technologies and Expression Analysis (LTEA) Assay for Cytochrome P450 (CYP1A1) using HepaRG (AID 2283454). In a few lines:
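Induction of CYP1A1 mRNA in a human hepatic cell line was measured 48 h after dosing, with 1 mM phenobarbital as induction positive control and 0.5% DMSO vehicle as baseline for bidirectional curve fitting.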

Read-out in test [8]: CFLAR gene, CFLAR (gene 8837)
Briefly: LTEA_HepaRG_CFLAR: Life Technologies and Expression Analysis (LTEA) Assay for CFLAR gene using HepaRG (AID 2283455). In a few lines:
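Transcript level by qRT-PCR (normalized to ACTB, GAPDH and POLR2A) after 48 h chemical exposure of HepaRG cells, top concentration 100 uM with half-log steps, 0.5% DMSO vehicle, duplicates; fitted bidirectionally against DMSO baseline.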

Read-out in test [9]: Forkhead box O1 (FOXO1), FOXO1 (gene 2308)
Kind of test: LTEA_HepaRG_FOXO1: Life Technologies and Expression Analysis (LTEA) Assay for Forkhead box O1 (FOXO1) using HepaRG (AID 2283456). In outline: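 FOXO1 transcript quantified by qRT-PCR after 48 h chemical exposure (top 100 uM, half-log steps, 0.5% DMSO) of HepaRG cells, housekeeping-normalized (ACTB/GAPDH/POLR2A). Changes fitted in both directions relative to vehicle.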

Read-out in test [10]: growth arrest and DNA damage 45 (GADD45A), GADD45A (gene 1647)
Kind of test: LTEA_HepaRG_GADD45A: Life Technologies and Expression Analysis (LTEA) Assay for growth arrest and DNA damage 45 (GADD45A) using HepaRG (AID 2283458). In a few lines:
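Eight-point concentration-response in HepaRG cells: 48 h chemical exposure, 0.5% DMSO vehicle, top dose 100 uM. Normalized qRT-PCR mRNA readout with bidirectional fitting relative to DMSO.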

Read-out in test [11]: Forkhead box O3 (FOXO3), FOXO3 (gene 2309)
Briefly: LTEA_HepaRG_FOXO3: Life Technologies and Expression Analysis (LTEA) Assay for Forkhead box O3 (FOXO3) using HepaRG (AID 2283459). In outline:
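FOXO3 transcript measured by qRT-PCR (normalized to ACTB, GAPDH, POLR2A) after 48 h exposure of HepaRG cells in serum-free induction medium. Duplicates, eight half-log concentrations up to 100 uM, 0.5% DMSO; gain or loss fitted against DMSO.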

Read-out in test [12]: ABC Transporter (ABCB1), ABCB1 (gene 5243)
Briefly: LTEA_HepaRG_ABCB1: Life Technologies and Expression Analysis (LTEA) Assay for ABC Transporter (ABCB1) using HepaRG (AID 2283460). In outline: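 ABCB1 transcript level measured by TaqMan qRT-PCR against three housekeeping genes after 48 h chemical exposure of differentiated HepaRG cells. Top concentration 100 uM, half-log steps, eight points, 0.5% DMSO vehicle; bidirectional fit relative to DMSO.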

Read-out in test [13]: growth arrest and DNA damage 45 (GADD45B), GADD45B (gene 4616)
Briefly: LTEA_HepaRG_GADD45B: Life Technologies and Expression Analysis (LTEA) Assay for growth arrest and DNA damage 45 (GADD45B) using HepaRG (AID 2283461). In outline: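 Values are bidirectional concentration-response fits against 0.5% DMSO controls. Underlying data: qRT-PCR mRNA levels in human HepaRG liver cells treated 48 h in serum-free induction medium, eight concentrations topping at 100 uM.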

Read-out in test [14]: ABC Transporter (ABCC3), ABCC3 (gene 8714)
Kind of test: LTEA_HepaRG_ABCC3: Life Technologies and Expression Analysis (LTEA) Assay for ABC Transporter (ABCC3) using HepaRG (AID 2283462). In outline: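 Differentiated HepaRG liver cells receive test chemicals at eight concentrations (max 100 uM) for 48 h. Expression of ABCC3 is quantified by qRT-PCR against ACTB, GAPDH and POLR2A, and activity is fitted in both directions against the DMSO control.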

Read-out in test [15]: ABC Transporter (ABCB11), ABCB11 (gene 8647)
Kind of test: LTEA_HepaRG_ABCB11: Life Technologies and Expression Analysis (LTEA) Assay for ABC Transporter (ABCB11) using HepaRG (AID 2283463). In a few lines: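 ABCB11 transcript levels quantified by TaqMan qRT-PCR against three housekeeping genes after 48 h chemical exposure of HepaRG cultures. Concentrations up to 100 uM in half-log steps, 0.5% DMSO vehicle; both induction and suppression scored.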

Read-out in test [16]: ABC Transporter (ABCC2), ABCC2 (gene 1244)
Briefly: LTEA_HepaRG_ABCC2: Life Technologies and Expression Analysis (LTEA) Assay for ABC Transporter (ABCC2) using HepaRG (AID 2283464). In outline:
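Gene expression of ABCC2 was determined by qRT-PCR in HepaRG cells exposed 48 h to chemicals (highest 100 uM, half-log dilutions). Activity was fitted in both directions relative to 0.5% DMSO vehicle.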

Read-out in test [17]: Broad substrate specificity ATP-binding cassette transporter ABCG2 (Homo sapiens) (UniProt Q9UNQ0)
Kind of test: LTEA_HepaRG_ABCG2: Life Technologies and Expression Analysis (LTEA) Assay for ABC Transporter (ABCG2) using HepaRG (AID 2283465). In outline:
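ABCG2 transcript was quantified by TaqMan qRT-PCR against three housekeeping genes in HepaRG cells. Cells were treated in duplicate for 48 h across an 8-point half-log series up to 100 uM, with 0.5% DMSO vehicle. Gain or loss versus DMSO was fit.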

Read-out in test [18]: ATP-citrate lyase (ACLY), ACLY (gene 47)
Kind of test: LTEA_HepaRG_ACLY: Life Technologies and Expression Analysis (LTEA) Assay for ATP-citrate lyase (ACLY) using HepaRG (AID 2283466). In outline:
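ACLY mRNA quantified by qRT-PCR on Fluidigm arrays against three housekeeping genes, after 48 h chemical treatment of HepaRG cells (top concentration 100 uM, half-log steps, 0.5% DMSO vehicle). Up- or down-regulation fitted relative to DMSO.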

Read-out in test [19]: Peroxisomal acyl-coenzyme A oxidase 1 (ACOX1) gene, ACOX1 (gene 51)
Kind of test: LTEA_HepaRG_ACOX1: Life Technologies and Expression Analysis (LTEA) Assay for Peroxisomal acyl-coenzyme A oxidase 1 (ACOX1) gene using HepaRG (AID 2283467). In a few lines:
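ACOX1 transcript levels were quantified by TaqMan qRT-PCR against three housekeeping genes after 48 h chemical exposure of differentiated human HepaRG cells. Exposure used eight half-log steps topping at 100 uM, 0.5% DMSO vehicle, in duplicate. Bidirectional curve fits were made relative to DMSO.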

Chain of Broad substrate specificity ATP-binding cassette transporter ABCG2 (Homo sapiens) (Q9UNQ0 whole entry, looked up): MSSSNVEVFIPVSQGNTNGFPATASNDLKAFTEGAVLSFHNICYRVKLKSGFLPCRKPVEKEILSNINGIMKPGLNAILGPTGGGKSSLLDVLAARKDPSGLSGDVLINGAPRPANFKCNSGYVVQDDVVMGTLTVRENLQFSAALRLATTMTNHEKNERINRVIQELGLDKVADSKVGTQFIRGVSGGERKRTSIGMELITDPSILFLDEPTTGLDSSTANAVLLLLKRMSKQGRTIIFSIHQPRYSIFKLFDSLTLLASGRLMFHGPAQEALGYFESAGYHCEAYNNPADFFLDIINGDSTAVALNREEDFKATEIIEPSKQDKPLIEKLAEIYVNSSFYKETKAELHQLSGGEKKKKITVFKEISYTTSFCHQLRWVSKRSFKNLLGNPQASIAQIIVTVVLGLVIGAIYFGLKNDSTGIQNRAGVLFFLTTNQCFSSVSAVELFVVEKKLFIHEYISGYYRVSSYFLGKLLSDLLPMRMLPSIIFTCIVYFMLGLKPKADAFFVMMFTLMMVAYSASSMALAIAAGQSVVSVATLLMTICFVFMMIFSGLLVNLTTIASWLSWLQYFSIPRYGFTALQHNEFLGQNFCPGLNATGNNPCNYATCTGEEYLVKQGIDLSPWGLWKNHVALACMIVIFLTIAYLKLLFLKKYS
Chain of Fatty acid synthase (Homo sapiens) (P49327 whole entry, looked up): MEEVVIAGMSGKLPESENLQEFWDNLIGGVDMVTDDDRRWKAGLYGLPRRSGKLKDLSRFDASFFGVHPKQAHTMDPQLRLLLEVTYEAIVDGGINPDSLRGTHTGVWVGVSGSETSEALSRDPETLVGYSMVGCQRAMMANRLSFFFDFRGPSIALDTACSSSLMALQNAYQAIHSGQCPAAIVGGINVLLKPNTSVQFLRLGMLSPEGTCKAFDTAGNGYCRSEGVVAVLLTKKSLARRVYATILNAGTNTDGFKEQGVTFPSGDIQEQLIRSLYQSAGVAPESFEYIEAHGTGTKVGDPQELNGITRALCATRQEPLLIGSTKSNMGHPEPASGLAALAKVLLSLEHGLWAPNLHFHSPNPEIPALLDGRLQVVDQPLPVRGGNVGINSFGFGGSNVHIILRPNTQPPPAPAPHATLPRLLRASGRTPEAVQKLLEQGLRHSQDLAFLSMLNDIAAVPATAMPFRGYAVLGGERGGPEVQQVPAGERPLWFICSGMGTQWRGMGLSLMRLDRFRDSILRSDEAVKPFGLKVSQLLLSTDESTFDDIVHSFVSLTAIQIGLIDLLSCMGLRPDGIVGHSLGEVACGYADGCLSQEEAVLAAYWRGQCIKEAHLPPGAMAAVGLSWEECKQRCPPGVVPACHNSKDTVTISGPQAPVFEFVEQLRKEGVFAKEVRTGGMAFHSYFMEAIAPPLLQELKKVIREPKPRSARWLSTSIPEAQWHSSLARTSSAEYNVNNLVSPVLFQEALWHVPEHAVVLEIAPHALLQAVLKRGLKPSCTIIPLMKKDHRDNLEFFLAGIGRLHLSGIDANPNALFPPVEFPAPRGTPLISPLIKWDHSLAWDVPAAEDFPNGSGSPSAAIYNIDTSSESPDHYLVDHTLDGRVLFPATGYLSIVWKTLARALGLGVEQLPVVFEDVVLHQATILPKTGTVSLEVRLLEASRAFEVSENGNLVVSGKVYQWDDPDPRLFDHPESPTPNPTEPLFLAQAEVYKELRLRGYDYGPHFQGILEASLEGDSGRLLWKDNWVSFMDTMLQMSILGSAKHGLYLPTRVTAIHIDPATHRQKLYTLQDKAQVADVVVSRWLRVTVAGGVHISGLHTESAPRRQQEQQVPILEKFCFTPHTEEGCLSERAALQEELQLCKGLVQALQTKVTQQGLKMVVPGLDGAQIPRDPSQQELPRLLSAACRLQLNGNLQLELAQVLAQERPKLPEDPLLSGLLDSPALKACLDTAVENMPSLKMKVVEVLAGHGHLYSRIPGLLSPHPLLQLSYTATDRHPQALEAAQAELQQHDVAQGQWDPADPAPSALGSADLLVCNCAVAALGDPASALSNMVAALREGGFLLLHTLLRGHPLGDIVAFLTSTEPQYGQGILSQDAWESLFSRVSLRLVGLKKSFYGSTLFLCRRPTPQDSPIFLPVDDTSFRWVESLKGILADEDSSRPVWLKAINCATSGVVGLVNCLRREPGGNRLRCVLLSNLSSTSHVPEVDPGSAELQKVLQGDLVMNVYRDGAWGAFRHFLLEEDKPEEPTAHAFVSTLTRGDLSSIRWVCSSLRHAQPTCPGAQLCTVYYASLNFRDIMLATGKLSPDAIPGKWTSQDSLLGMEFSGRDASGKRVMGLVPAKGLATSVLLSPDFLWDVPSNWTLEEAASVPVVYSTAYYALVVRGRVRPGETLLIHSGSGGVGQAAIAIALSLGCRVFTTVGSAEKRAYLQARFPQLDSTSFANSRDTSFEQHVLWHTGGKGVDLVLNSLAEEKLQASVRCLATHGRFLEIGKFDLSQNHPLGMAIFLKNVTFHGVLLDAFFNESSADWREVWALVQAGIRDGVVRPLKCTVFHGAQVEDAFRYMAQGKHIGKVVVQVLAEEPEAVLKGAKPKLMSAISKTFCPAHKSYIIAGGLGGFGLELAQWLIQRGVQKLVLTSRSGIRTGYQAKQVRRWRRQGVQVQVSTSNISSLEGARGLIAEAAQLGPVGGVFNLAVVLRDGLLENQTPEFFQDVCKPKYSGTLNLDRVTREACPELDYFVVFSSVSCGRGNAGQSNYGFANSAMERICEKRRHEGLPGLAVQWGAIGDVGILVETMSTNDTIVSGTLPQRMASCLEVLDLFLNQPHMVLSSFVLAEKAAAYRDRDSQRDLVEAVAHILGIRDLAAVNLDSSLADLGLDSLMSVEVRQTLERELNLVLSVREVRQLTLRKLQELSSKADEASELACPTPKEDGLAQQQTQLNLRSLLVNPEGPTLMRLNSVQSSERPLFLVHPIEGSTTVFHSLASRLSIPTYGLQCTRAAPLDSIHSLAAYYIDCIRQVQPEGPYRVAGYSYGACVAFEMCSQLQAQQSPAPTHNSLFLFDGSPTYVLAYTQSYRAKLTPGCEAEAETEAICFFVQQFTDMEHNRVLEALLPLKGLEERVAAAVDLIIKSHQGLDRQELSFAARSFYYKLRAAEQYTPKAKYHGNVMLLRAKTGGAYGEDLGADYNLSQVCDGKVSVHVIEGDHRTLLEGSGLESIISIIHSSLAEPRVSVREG

Consider `O=[N+]([O-])c1cc(C(F)(F)F)c(Cl)c([N+](=O)[O-])c1Nc1ncc(C(F)(F)F)cc1Cl`, for which the AC50 in test [1] is 50 µM (active); in [4], 14.8 µM (active); in test [5], 29.2 µM (active); in [6], 27.7 µM (active); in test [7] it was 9.68 µM (active); in test [8] it was 40.9 µM (active). Besides, the concentration at half-maximal activity (AC50) was 33.6 µM (active) in [10]; 35.6 µM (active) in test [11]; 13.2 µM (active) in test [14]; 15.8 µM (active) in test [15]; 67.9 µM (active) in [16]; 50 µM (active) in test [17]. For the same molecule, the results for the AC50 in test [18] and in test [19] were 50 µM (active) and 60.2 µM (active), respectively. In addition, the call in test [2], in test [3], in test [9], in test [12] and in test [13] was inactive.
For `C#CC(C)(C)NC(=O)c1cc(Cl)cc(Cl)c1`, the half-maximal activity concentration (AC50) is 0.0239 µM (active) in test [1], 33 µM (active) in test [7], 50 µM (active) in test [12] and 27.3 µM (active) in test [16]. For the same molecule, the molecule was classed as inactive in test [3], in [4], in test [5], in test [6], in [8] and in test [9]. Moreover, the molecule was classed as inactive in [10], in test [11], in test [13], in test [14], in test [15] and in [17]. The molecule was called inactive in [18] and in test [19].
In the case of `CC(C)[C@H](C(=O)O[C@H](C#N)c1cccc(Oc2ccccc2)c1)c1ccc(Cl)cc1`, the result in test [1], in [3], in test [4], in test [5], in [6] and in test [8] was inactive. The outcome in test [9], in test [10], in test [11], in test [13], in test [14] and in [15] was inactive. Besides, the result in test [18] and in [19] was inactive. Further, the half-maximal activity concentration (AC50) in [7] is 34.8 µM (active); in [12] it was 23.2 µM (active); in test [16] it was 50 µM (active); in test [17], 37 µM (active).

Broadly, the AC50 is the concentration giving half of the maximal activity seen.
